Drawing on PubChem BioAssay AID1347418 (Sanford-Burnham Center for Chemical Genomics, 2020), this text covers inhibition for 109 molecules.

Structures are written as SMILES. Hit rate of the full screen: of about 1,300 compounds, about 750 (58%) were called active. Some of the results follow. Values without a mark were called inactive.

The inhibition is the drop in the measured response relative to a control, in per cent.

The experiment deals with Sulfhydryl oxidase 1 (Homo sapiens) (UniProt O00391). The experiment in a line: inhibition of human sulfhydryl oxidase QSOX1 – biochemical, ROS-Glo H2O2 luminescence, HTS, primary screen (AID 1347418). The settings on record: recombinant QSOX1, ROS-Glo H2O2 luminescence; at 12.5 µM; hits give high values; active = any value above zero.
Sulfhydryl oxidase 1 (Homo sapiens), sequence (O00391 whole entry, looked up): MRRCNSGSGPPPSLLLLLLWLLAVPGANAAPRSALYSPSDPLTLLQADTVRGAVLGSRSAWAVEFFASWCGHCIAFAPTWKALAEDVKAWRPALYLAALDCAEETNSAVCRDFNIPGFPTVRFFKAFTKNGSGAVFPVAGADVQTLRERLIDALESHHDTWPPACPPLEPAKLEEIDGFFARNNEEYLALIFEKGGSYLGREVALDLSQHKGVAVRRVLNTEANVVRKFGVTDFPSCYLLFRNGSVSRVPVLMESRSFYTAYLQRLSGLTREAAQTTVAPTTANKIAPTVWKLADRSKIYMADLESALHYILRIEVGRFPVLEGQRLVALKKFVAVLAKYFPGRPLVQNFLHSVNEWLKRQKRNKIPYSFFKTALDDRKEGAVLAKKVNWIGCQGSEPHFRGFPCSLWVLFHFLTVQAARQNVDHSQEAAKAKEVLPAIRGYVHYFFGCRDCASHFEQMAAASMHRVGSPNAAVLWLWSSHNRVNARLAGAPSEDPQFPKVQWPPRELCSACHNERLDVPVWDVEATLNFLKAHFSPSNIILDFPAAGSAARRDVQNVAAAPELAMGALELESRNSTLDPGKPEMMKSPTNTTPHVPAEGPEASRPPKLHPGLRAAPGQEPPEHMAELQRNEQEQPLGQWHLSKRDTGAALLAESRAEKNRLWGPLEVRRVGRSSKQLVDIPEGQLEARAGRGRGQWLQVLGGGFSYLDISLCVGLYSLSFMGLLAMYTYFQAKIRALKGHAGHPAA
For the molecule `COCCCC/C(=N\OCCN)c1ccc(C(F)(F)F)cc1`, the inhibition was -2%.

Turning to `Cc1ccc(=O)n(-c2ccccc2)c1`, the inhibition was 0.9% (active). Then `CCOC(=O)C1=C(C)NC(C)=C(C(=O)OC)C1c1cccc([N+](=O)[O-])c1` (centres undefined), with 1% (active). Then `[Li+]`, with 0%. Then `OC(CCN1CCCCC1)(c1ccccc1)C1CC2C=CC1C2` (centres undefined), with 2.7% (active); and `Ic1ccc(N2CCN(Cc3c[nH]c4ncccc34)CC2)cc1`, with 15.6% (active); and `CNCCc1cnc(CCC(c2ccccc2)c2ccccc2)[nH]1`, with -2.3%. Regarding `CN[C@H](CC(C)C)C(=O)N[C@H]1C(=O)N[C@@H](CC(N)=O)C(=O)N[C@H]2C(=O)N[C@H]3C(=O)N[C@H](C(=O)N[C@H](C(=O)O)c4cc(O)cc(O)c4-c4cc3ccc4O)[C@H](O)c3ccc(c(Cl)c3)Oc3cc2cc(c3O[C@@H]2O[C@H](CO)[C@@H](O)[C@H](O)[C@H]2O[C@H]2C[C@](C)(N)[C@H](O)[C@H](C)O2)Oc2ccc(cc2Cl)[C@H]1O`, the inhibition is 3.1% (active). Then `NC(Cc1ccc(Cl)cc1)C(=O)O` (centres undefined), with -3.4%; and `CC1=C(/C=C/C(C)=C/C=C/C(C)=C\C(=O)O)C(C)(C)CCC1`, with -3%; and `Nc1ncnc2c1ncn2[C@@H]1O[C@H](COP(=O)(O)CP(=O)(O)OP(=O)(O)O)[C@H](O)C1O` (some centres undefined), with -6.5%. For `O=[N+]([O-])c1ccc2c(c1)S(=O)(=O)C=C2` the value was 2% (active); for `CCCCCC(O)CCCC(=O)O` (centres undefined), 1.1% (active); for `CCc1cccc(N(C)C(N)=Nc2cccc3ccccc23)c1`, 8.7% (active). As to `CC(=O)Nc1nnc(S(N)(=O)=O)s1`, the inhibition is 0.8% (active). Consider `CC[C@@H]1Cc2cc(O)ccc2C2=C1c1ccc(O)cc1C[C@H]2CC`, for which the inhibition was 41.5% (active).

As to `NC(=O)c1cnccn1`, the inhibition was 0.9% (active).

Take `NC(N)=N/N=C/c1c(Cl)cccc1Cl`: the inhibition is -2.6%. For `O=C(O)c1cc(=O)cc(C(=O)O)[nH]1` the value was -2%; for `CN(C)S(=O)(=O)c1ccc2c(c1)/C(=C/c1cc3c([nH]1)CCCC3)C(=O)N2`, -4.7%; for `Cc1cn[nH]c1`, 1.9% (active). For `Cc1nc2ccccn2c(=O)c1CCN1CCC(C(=O)c2ccc(F)cc2)CC1` the value was -1.4%; for `O=C1c2ccccc2C(=O)c2c(NCCc3ccc(O)cc3)ccc(NCCc3ccc(O)cc3)c21`, 11% (active).

As for `CCCn1c(=O)c2[nH]c(-c3ccc(S(=O)(=O)O)cc3)nc2n(CCC)c1=O`, the inhibition was -0.7%.

As to `CN(C)CC[C@@H](c1ccc(Br)cc1)c1ccccn1`, the inhibition is 7.7% (active). Then `CC(=O)/C(C)=N/O`, with -5.2%; and `Cc1cc(NC(=O)Nc2ccc3c(ccn3C)c2)sn1`, with 4% (active). For `CN=C(NC#N)NCCSCc1nc[nH]c1C` the value was 3.1% (active); for `O=C1CCC(c2ccc(-n3ccnc3)cc2)=NN1`, 6.6% (active); for `CNCC[C@H](Oc1ccc(C(F)(F)F)cc1)c1ccccc1`, 11.2% (active). For `N[C@@H](Cc1c[nH]c2ccc(O)cc12)C(=O)O` the value was 8.4% (active); for `NC1CCN(O)C1=O` (centres undefined), 1.1% (active); for `NC(=O)c1cc[n+](CC2=C(C(=O)O)N3C(=O)[C@@H](NC(=O)[C@@H](c4ccccc4)S(=O)(=O)[O-])[C@H]3SC2)cc1`, -1%.

Turning to `NC(=O)c1ncn([C@@H]2O[C@H](CO)[C@@H](O)[C@H]2O)c1O`, the inhibition was -0.4%. For `CCN1/C(=C/C(C)=O)Sc2ccc(OC)cc21` the value was 10.3% (active); for `COc1cc(C(O)CO)ccc1OS(=O)(=O)O` (centres undefined), 0.6% (active). Consider `O=C1N=C(O)C(c2ccccc2)(c2ccccc2)N1`, for which the inhibition is -3.8%. Then `NC[C@@H]1O[C@H](c2ccccc2)Cc2c1ccc(O)c2O`, with 11% (active). Then `O=C(Nc1ccccc1)c1cc([N+](=O)[O-])ccc1Cl`, with 1.2% (active). Then `NC[C@@H]1O[C@H](C23CC4CC(CC(C4)C2)C3)Cc2c1ccc(O)c2O`, with 17.8% (active); and `CCCCCCCC/C=C\CCCCCCCC(=O)NCc1ccc(O)c(OC)c1`, with -4.3%; and `Cc1nn(-c2ccccc2)c(C)c1C=NN1CCN(Cc2ccccc2)CC1`, with 5.8% (active). Take `NC(N)=NC(N)=Nc1cccc(Cl)c1`: the inhibition is 9.6% (active). Then `Fc1ccc(C(c2ccc(F)cc2)N2CCN(C/C=C/c3ccccc3)CC2)cc1`, with 0.4% (active); and `COc1cc2c(CCNC(C)=O)c[nH]c2cc1Cl`, with -1.4%. For `CNCCC(Oc1ccccc1C)c1ccccc1` (centres undefined) the value was 0%. Then `NC(=Nc1ccccc1)NC(=O)c1nc(Cl)c(N)nc1N`, with -0.3%.

As for `CCCNC(C)C(=O)Nc1ccccc1C` (centres undefined), the inhibition is -4.7%. For `Cc1cc2c(cc1Cl)N(C(=O)Nc1ccc(Oc3cccnc3C)nc1)CC2` the value was 1.2% (active); for `COc1ccccc1N1CCN(CCN2C(=O)CC3(CCCC3)CC2=O)CC1`, 17.2% (active).

Consider `CC(C)C(=O)Nc1ccc([N+](=O)[O-])c(C(F)(F)F)c1`, for which the inhibition was 6.8% (active). With `O=c1[nH]c2cc(C(F)(F)F)ccc2n1-c1cc(C(F)(F)F)ccc1O`, the inhibition is 1.4% (active).

Turning to `Cc1cccc(/C=C/c2ccccc2)n1`, the inhibition is 13.7% (active). Then `O=C(CCCCCN1CCN(c2ccccc2-c2ccccc2)CC1)NC1CCCc2ccccc21` (centres undefined), with 2.4% (active); and `Nc1ccn([C@H]2CC[C@@H](CO)O2)c(=O)n1`, with -3.2%.

Consider `CCn1ccnc1CC1COc2ccccc2O1` (centres undefined), for which the inhibition is 0.9% (active). Take `CN1C2CCC1CC(OC(c1ccccc1)c1ccccc1)C2` (centres undefined): the inhibition is -10.1%. As to `COc1ccccc1OCCNCC(O)COc1cccc2[nH]c3ccccc3c12` (centres undefined), the inhibition was 1.9% (active). With `CCCOC(=O)c1c(-c2ccccc2)nc(CC)c(C(=O)SCC)c1CCC`, the inhibition was -3.6%. For `NCCCC(N)(C(=O)O)C(F)F` (centres undefined), the inhibition was -2.3%. For `O=C1NCC2(CCN(CCc3ccccc3)CC2)O1` the value was -1%; for `CN1C2CCCC1CC(NC(=O)c1nn(C)c3ccccc13)C2` (centres undefined), 3% (active). Regarding `COc1cc2nc(N3CCN(C(=O)C4CCCO4)CC3)nc(N)c2cc1OC` (centres undefined), the inhibition is 0.3% (active).

As to `CC(C)(C)c1ccc(C(O)CCCN2CCC(C(O)(c3ccccc3)c3ccccc3)CC2)cc1` (centres undefined), the inhibition was -4%. As to `CCN(CC)c1ncnc2c1ncn2[C@@H]1O[C@H](COP(=O)(O)OP(=O)(O)C(Br)(Br)P(=O)(O)O)[C@@H](O)[C@H]1O`, the inhibition is -1%. For `C/C(=C\c1ccc(C(=O)O)cc1)c1ccc2c(c1)C(C)(C)CCC2(C)C` the value was 1.8% (active). For `NC(N)=NC(=O)c1nc(Cl)c(N)nc1N` the value was -2.5%. Then `CC(C)NCC(O)COc1cccc2[nH]ccc12` (centres undefined), with 1.4% (active).

On to `Nc1ccc(-c2ccc3ccccc3n2)cc1`, for which the inhibition is 14.6% (active). As for `COc1cc([C@@H]2c3cc4c(cc3[C@H](O)C3COC(=O)[C@@H]32)OCO4)cc(OC)c1OC` (some centres undefined), the inhibition was 1.1% (active). Then `COc1cc(C(O)CO)ccc1O` (centres undefined), with 4.8% (active); and `Clc1ccc(Cn2c(CN3CCCC3)nc3ccccc32)cc1`, with -0.7%; and `CN(C)c1nc(N(C)C)nc(N(C)C)n1`, with -0.9%.

In the case of `CN1CCC2(CCN3CCc4c(oc5ccccc45)C3C2)N(C)C1=O` (centres undefined), the inhibition was -6.5%. For `C1CCc2nnnn2CC1` the value was -0.2%; for `OCCN1CCN(CC/C=C2/c3ccccc3Sc3ccc(C(F)(F)F)cc32)CC1`, 0.6% (active).

Take `O=C1Cc2cc(CCN3CCN(c4nsc5ccccc45)CC3)c(Cl)cc2N1`: the inhibition was 8.8% (active). For `CN(C)CCCN1c2ccccc2Sc2ccccc21` the value was 46.3% (active); for `CCc1c(C)[nH]c2c1C(=O)C(CN1CCOCC1)CC2` (centres undefined), -0.8%; for `O=c1n(CCCN2CCN(c3cccc(Cl)c3)CC2)nc2ccccn12`, 8.6% (active). On to `CN(C)C/C=C(/c1ccc(Br)cc1)c1cccnc1`, for which the inhibition was 2.7% (active). For the molecule `Brc1c(NC2=NCCN2)ccc2nccnc12`, the inhibition is -3.8%. For the molecule `O=C(O)c1cc2cc(F)ccc2[nH]1`, the inhibition is 6.8% (active). Then `Nc1nc(O)c2nc(Br)n(C3OC4COP(=O)(O)O[C@@H]4C3O)c2n1` (some centres undefined), with -4.7%; and `O=C(O)C1CCCNC1` (centres undefined), with 1% (active); and `CNC1(C)C2CCC(C2)C1(C)C` (centres undefined), with -2%.

As for `Cc1ccc(O)c(N=Nc2ccccc2)n1`, the inhibition is 67.9% (active).

On to `CC(C)(C)c1onc(OCP(=O)(O)O)c1CC(N)C(=O)O` (centres undefined), for which the inhibition is 4.7% (active). Then `CCCC(C(=O)OCCN(CC)CC)(c1ccccc1)c1ccccc1`, with -0.5%; and `N=C(N)c1ccc(N)cc1`, with 5.7% (active). For `N[C@@H](Cc1ccc(F)cc1)C(=O)O` the value was 0.8% (active); for `CCN(CC)C(=S)SSC(=S)N(CC)CC`, 14.5% (active); for `O=c1[nH]c2cc([N+](=O)[O-])c([N+](=O)[O-])cc2[nH]c1=O`, 2.2% (active). Regarding `C[C@@]1(C2CCCC2)Cc2cc(OCC(=O)O)c(Cl)c(Cl)c2C1=O`, the inhibition is -4.6%. Then `CC(N)C1CCC(C(=O)Nc2ccncc2)CC1` (centres undefined), with 4.4% (active); and `Cc1cccc(C(=O)NCN2CCN(c3ccccc3C#N)CC2)c1`, with -1.8%; and `O=C(O)c1cc(=O)c2c(Cl)cc(Cl)cc2[nH]1`, with -1%. Then `CC[N+](CC)(CC)CC`, with 0.9% (active). Then `CN1CCc2ccccc2Cc2[nH]c3ccccc3c2CC1`, with 6.3% (active).

Turning to `Nc1ncnc2c1c(-c1ccc(Oc3ccccc3)cc1)cn2C1CCCC1`, the inhibition is -2.9%. On to `O=C(O)c1cc2cc(Cc3cccnc3)ccc2o1`, for which the inhibition is -7.8%. For `CC(C(=O)O)c1ccc(CC2CCCC2=O)cc1` (centres undefined) the value was 0.1% (active); for `CN(C)CCCC1(c2ccc(F)cc2)OCc2cc(C#N)ccc21` (centres undefined), -4.9%; for `CC1C(=O)N(C)C(=O)c2nc[nH]c21` (centres undefined), 0.5% (active). In the case of `Fc1cccc(/C=N/N=C/c2cccc(F)c2)c1`, the inhibition is 1.9% (active). Then `CCCn1c(=O)[nH]c(=O)c2[nH]cnc21`, with -1.8%. For `COC(=O)C1=C(C)NC(C)=C([N+](=O)[O-])C1c1ccccc1C(F)(F)F` (centres undefined) the value was -3.4%; for `CNCCCC12CCC(c3ccccc31)c1ccccc12`, -2.7%; for `O=C(/C=C/c1ccc(O)cc1)c1ccc(O)cc1O`, 20.8% (active).
